The text below walks through data of PubChem BioAssay (Tox21).

Records with an inconclusive call do not appear. The source made the active and inactive calls. Unless noted, calls come from the whole dose curve; as a rule, active = well fitted curve in the direction sought with a large enough effect in the repeat runs; inconclusive = weak or mixed curves; inactive = no such curve, though single readings can be large; an effect the other way counts as inactive or inconclusive.

Assay [1] can be described thus: qHTS assay to identify small molecule agonists of the NFkB signaling pathway (AID 1159509; active = well fitted curve in the direction sought with a large enough effect in the signal ratio in the repeat runs, not every such curve was filed as active; the % refers to the signal ratio; note: series mostly up to about 61 µM). Summed up: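 ME-180 NFkB-bla, 2,000 cells/well, overnight plating; cpd pinned in DMSO, 5 h 37 C; B/G FRET substrate 1.5 h RT; ex 405, em 460/530 nm.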
A short description of assay [2]: qHTS assay to identify small molecule agonists of the NFkB signaling pathway - cell viability counter screen (AID 1159515; calls by dose curve; note: series mostly up to about 61 µM; nearly all actives have a fitted effect of over 55% in size). Summed up: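 Viability in NFkB-bla ME-180 cells was measured by CellTiter-Glo luminescence, 30 min room temperature, in wells already treated 5 hr with compounds and read for reporter FRET.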
Assay [3] in a line: qHTS assay to identify small molecule agonists of the endoplasmic reticulum stress response signaling pathway (AID 1159516; active = well fitted activation curve with a large enough effect in the signal ratio in the repeat runs, not every such curve was filed as active; the % refers to the signal ratio). Summed up:
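ER stress element reporter (bla) in HeLa. 1,500 cells/well, overnight attachment; 5 hr compound; 2 hr RT substrate; dual-emission fluorescence.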

The nature of assay [4]: qHTS assay to identify small molecule agonists of the endoplasmic reticulum stress response signaling pathway - cell viability counter screen (AID 1159517; calls by dose curve;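 note: HeLa cells carrying an ER stress response element beta-lactamase reporter; series mostly up to about 61 µM; nearly all actives have a fitted effect of over 50% in size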). Summed up:
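HeLa cells carrying an ESRE-driven beta-lactamase reporter receive compound for 5 hr at 37 C. Cell viability is then gauged with CellTiter-Glo by luminescence, 30 min at room temperature.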

Assay [5] is described as follows: qHTS assay to identify small molecule antagonists of the retinoid-related orphan receptor gamma (ROR-gamma) signaling pathway - cell viability counter screen (AID 1159520). Note: nearly all actives have a fitted effect of over 50% in size. Note: potency is the fitted concentration of half-maximal effect. Summed up: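 Cytotoxicity was read from cellular ATP (CellTiter-Glo luminescence) after 16 hr at 37 C with 1 uM doxycycline induction. The inducer was added 2 hr after compound transfer to Tet-on ROR gamma CHO cells.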

Assay [6] concerns the target Nuclear receptor ROR-gamma (Homo sapiens) (UniProt P51449). The assay is described as follows: qHTS assay to identify small molecule antagonists of the retinoid-related orphan receptor gamma (ROR-gamma) signaling pathway (AID 1159521; note: nearly all actives have a fitted effect of over 50% in size; note: potency is the fitted concentration of half-maximal effect). Summed up:
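CHO cells expressing RORγ under a TET-on promoter, luciferase under RORE control. Dox 1 uM final, 16 h; compounds added 2 h prior. Luminescence decrease measured.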

Assay [7] can be described thus: qHTS assay to identify small molecule agonists of the AP-1 signaling pathway - cell viability counter screen (AID 1159525; calls by dose curve; note: nearly all actives have a fitted effect of over 55% in size; note: potency is the fitted concentration of half-maximal effect). Summed up:
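Luminescent ATP readout (Cell Titer Glo, 30 min RT), normalised to DMSO and tetra n-octyl ammonium bromide controls. Cells were ME-180 AP-1-bla in 0.5% dialyzed FBS Opti-MEM, with a 5 h, 37 °C compound exposure.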

Assay [8] in a line: qHTS assay to identify small molecule agonists of the RXR signaling pathway - cell viability counter screen (AID 1159529). Note: nearly all actives have a fitted effect of over 50% in size. Note: potency is the fitted concentration of half-maximal effect. Summed up: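 Same-well viability check after the LiveBLAzer FRET read: CellTiter-Glo added, luminescence measured after 30 min at room temperature. Reporter HEK 293T cells had been treated with compounds for 16 hr following a 5 hr preincubation.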
A short description of assay [9]: qHTS assay to identify small molecule antagonists of the retinoid acid receptor (RAR) signaling pathway - cell viability counter screen (AID 1159551). Note: nearly all actives have a fitted effect of over 35% in size. Summed up:
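Following overnight attachment, C3RL4 reporter cells received DMSO-dissolved compounds and then retinol (1 uM final). Six hours later at 37 C, ATP content was measured by CellTiter-Glo luminescence.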

Assay [10] can be described thus: qHTS assay to identify small molecule antagonists of the estrogen related receptor (ERR) signaling pathway - cell viability counter screen (AID 1224818).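 Note: series mostly up to about 46 µM; viability measured after 17.5 h of compound exposure.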 Summed up: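 Here, ERR cells are plated at 2,000 cells per well, allowed 6 h to attach, and treated with compounds in DMSO for 17.5 h at 37 C. CellTiter-Fluor is then added and fluorescence read after 30 min.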

A short description of assay [11]: qHTS assay to identify small molecule antagonists of the estrogen related receptor signaling pathway with the pleiotropic PPARgamma coactivator (PGC) cell viability counter screen (AID 1224822; note: series mostly up to about 46 µM). Summed up:
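qHTS format, DMSO compound stocks pin-transferred onto PGC/ERR cells 6 h after plating; 17.5 h exposure at 37 C, then CellTiter-Fluor fluorescence.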

Assay [12] in a line: qHTS assay to identify small molecule antagonists of the estrogen related receptor (ERR) signaling pathway from Tox21 library - cell viability counter screen (AID 1224834). Note: nearly all actives have a fitted effect of over 30% in size. Note: potency is the fitted concentration of half-maximal effect. Summed up:
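Viability readout (CellTiter-Fluor fluorescence, 30 min at 37 C) multiplexed with the ERR assay; cells treated 17.5 h at 37 C with compounds delivered in DMSO.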

A short description of assay [13]: qHTS assay to identify small molecule antagonists of the retinoic acid receptor (RAR) signaling pathway (AID 1159552; note: nearly all actives have a fitted effect of over 50% in size; note: potency is the fitted concentration of half-maximal effect). Summed up: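 Readout: luciferase luminescence, 30 min post-reagent at RT. Setup: C3RL4 RARE reporter cells, compounds plus retinol 1 uM final, 6 hr incubation at 37 C and 5% CO2.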
A short description of assay [14]: qHTS assay to identify small molecule agonists of the retinoic acid receptor (RAR) signaling pathway (AID 1159553). Note: potency is the fitted concentration of half-maximal effect. Summed up:
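Cell line C3RL4, RARE luciferase reporter. Treatment: compounds in DMSO, 6 hr, 37 C, 5% CO2, after overnight plating. Detection: luminescence, 30 min RT after reagent.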

A short description of assay [15]: qHTS assay to identify small molecule antagonists of the vitamin D receptor (VDR) signaling pathway - cell viability counter screen (AID 743225). Note: nearly all actives have a fitted effect of over 50% in size. Summed up:
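Luminescent cell viability (CellTiter-Glo) in VDR-bla HEK 293T cells after 16 h compound exposure at 37C in the presence of 3 nM final 1-alpha,25-dihydroxy vitamin D3.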

The nature of assay [16]: qHTS assay to identify small molecule agonists of the AP-1 signaling pathway (AID 1159526; calls by dose curve).
The target in assay [17] is Retinoic acid receptor RXR-alpha (Homo sapiens) (UniProt P19793). The assay is described as follows: qHTS assay to identify small molecule agonists of the RXR signaling pathway (AID 1159527; calls by dose curve; note: nearly all actives have a fitted effect of over 35% in size). Summed up: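 Beta-lactamase reporter assay, agonist format. Engineered HEK 293T line, charcoal-stripped FBS at 2%, overnight (16 hr) exposure, fluorescence at 460 and 530 nm after 405 nm excitation.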
Chain of Retinoic acid receptor RXR-alpha (Homo sapiens) (P19793 whole entry, looked up): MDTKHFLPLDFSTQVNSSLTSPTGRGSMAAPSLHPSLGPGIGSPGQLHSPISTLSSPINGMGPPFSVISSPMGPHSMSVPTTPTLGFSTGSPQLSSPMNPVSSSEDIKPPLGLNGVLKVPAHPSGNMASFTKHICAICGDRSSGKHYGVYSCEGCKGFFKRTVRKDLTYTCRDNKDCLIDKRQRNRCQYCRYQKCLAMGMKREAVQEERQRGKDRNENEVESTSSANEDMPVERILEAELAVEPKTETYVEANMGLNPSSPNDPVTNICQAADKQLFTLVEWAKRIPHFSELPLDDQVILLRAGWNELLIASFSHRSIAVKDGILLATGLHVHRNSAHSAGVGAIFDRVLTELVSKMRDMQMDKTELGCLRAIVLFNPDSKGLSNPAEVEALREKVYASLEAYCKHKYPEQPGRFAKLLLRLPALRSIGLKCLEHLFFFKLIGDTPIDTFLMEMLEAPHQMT

For `CC(CCc1ccccc1)NC(C)C(O)c1ccc(O)cc1` (centres undefined), the outcome in [1], in [2], in [3], in assay [10] and in assay [11] was inactive. The Potency result in assay [4], in [5], in [6], in assay [7], in [8] and in assay [9] was “inactive” each time. Further, in assay [12], the Potency entry is “inactive”.

In the case of `CC(C(O)c1ccccc1)N(C)C/C=C/c1ccccc1` (centres undefined), the result in assay [1], in assay [2] and in assay [3] was inactive. For the same molecule, the Potency entry in assay [4], in [5], in assay [6], in assay [7], in assay [9] and in [13] was “inactive” throughout. The Potency result in assay [14] and in [12] was “inactive” in each case.

Regarding `CCCSP(=S)(OCC)Oc1ccc(Cl)cc1Cl` (centres undefined), the call in assay [1], in [2] and in [3] was inactive. In addition, the Potency result in assay [4], in [5], in assay [6], in [7], in assay [9] and in assay [13] was “inactive” in each case. The Potency result in assay [14] and in assay [12] was “inactive” each time.

Regarding `NC1=NC(=O)C(c2ccccc2)O1` (centres undefined), the molecule was called inactive in assay [15], in assay [1], in [2], in [3] and in assay [16]. For the same molecule, the Potency result in [4], in assay [5], in assay [6], in [7], in assay [8] and in assay [9] was “inactive” throughout. Further, the Potency result in [12] was “inactive”.

With `CCOP(=S)(Oc1cnc(C(C)(C)C)nc1)OC(C)C` (centres undefined), the call in [15], in assay [1], in assay [2] and in assay [3] was inactive. In addition, the Potency result in assay [4], in assay [5], in assay [6], in assay [7], in [17] and in [9] was “inactive” each time. Moreover, the Potency result in [13], in assay [14] and in assay [12] was “inactive” in each case.

Take `c1cc[c]([Hg][c]2ccccc2)cc1`: the outcome in assay [15], in assay [1], in assay [2] and in assay [3] was inactive. Besides, the Potency result in [4], in [7], in assay [9] and in [13] was “inactive” each time. In addition, the figures for the Potency in assay [5], in assay [6] and in assay [14] were 27.3 µM (active), 19.3 µM (active) and 8.63 µM (active), respectively.

On to `BrCCCCCCBr`, for which the call in [15], in assay [1], in assay [2] and in assay [3] was inactive. Further, the Potency entry in assay [4], in [5], in assay [6], in assay [7], in assay [8] and in [9] was “inactive” throughout. Moreover, the Potency result in [13], in assay [14] and in assay [12] was “inactive” in each case.

For `CC(C=O)Cc1ccc2c(c1)OCO2` (centres undefined), the molecule was classed as inactive in assay [15], in assay [1], in assay [2] and in [3]. Besides, the Potency result in assay [4], in [5], in assay [6], in [7], in [17] and in assay [8] was “inactive” each time. Moreover, the Potency entry in [9], in assay [13], in assay [14] and in [12] was “inactive” each time.

Consider `CCN(CC)C(=O)[C@@H]1C=C2c3cccc4[nH]cc(c34)C[C@H]2N(C)C1`, for which the molecule was classed as inactive in assay [15], in assay [1], in assay [2], in assay [3] and in [16]. Moreover, the Potency entry in assay [4], in assay [5], in assay [6], in [7], in [9] and in assay [13] was “inactive” in each case. In addition, in assay [14], the Potency result was “inactive”. The Potency in assay [12] is 80 µM (active).

For `CCC(Cl)[N+](=O)[O-]` (centres undefined), the outcome in assay [15], in assay [1], in [2], in assay [3] and in [16] was inactive. Also, the Potency entry in assay [4], in assay [5], in [6], in [7], in assay [8] and in assay [9] was “inactive” in each case. Also, the Potency result in assay [12] was “inactive”.

Take `O=C1OC(CCN2CCCCC2)OC1(c1ccccc1)c1ccccc1` (centres undefined): the call in [15], in assay [1], in assay [2] and in assay [3] was inactive. Besides, the Potency result in [4], in assay [5], in assay [6], in assay [7], in assay [8] and in assay [9] was “inactive” throughout. For the same molecule, the Potency entry in [12] is “inactive”. Besides, the Potency in assay [13] was 26.6 µM (active).

Turning to `CC(CC(C#N)(c1ccccc1)c1ccccc1)N(C)C` (centres undefined), the molecule was called inactive in assay [15], in assay [1], in assay [2] and in [3]. Besides, the Potency result in assay [4], in [5], in assay [6], in assay [7] and in [9] was “inactive” in each case.

On to `c1cc2c(c(N3CCNCC3)c1)OCCO2`, for which the molecule was classed as inactive in [15], in [1], in assay [2], in assay [3] and in assay [16]. Moreover, the Potency entry in assay [4], in [5], in assay [6], in [17], in assay [8] and in assay [9] was “inactive” each time. For the same molecule, the Potency entry in assay [13], in assay [14] and in assay [12] was “inactive” each time.

Turning to `CCOP(=S)(OCC)SCSP(=S)(OCC)OCC`, the call in [15], in assay [1], in assay [2] and in [3] was inactive. Also, the Potency entry in assay [4], in [5], in assay [6], in assay [7], in [9] and in assay [13] was “inactive” in each case. Besides, in assay [12], the Potency result was “inactive”.

`N#CC(CCc1ccc(Cl)cc1)(Cn1cncn1)c1ccccc1` (centres undefined): the call in assay [1], in [2] and in [3] was inactive. Also, the Potency result in assay [4] and in assay [14] was “inactive” each time. Further, the Potency in assay [5] was 54.5 µM (active); in assay [6], 27.3 µM (active); in assay [7], 54.9 µM (active); in assay [8], 24.5 µM (active); in [13] it was 61.1 µM (active); in assay [12] it was 30.6 µM (active).

Consider `O=C(O)C(Br)CBr` (centres undefined), for which the molecule was called inactive in assay [1], in [2] and in assay [3]. The Potency result in assay [4], in [5], in assay [6], in assay [7], in assay [8] and in assay [9] was “inactive” in each case. The Potency result in assay [12] is “inactive”.

As for `CNC(=O)Oc1cccc(C(C)C)c1`, the result in assay [15], in [1], in assay [2], in assay [3] and in assay [16] was inactive. Also, the Potency result in assay [4], in [5], in [6], in assay [7], in assay [8] and in [9] was “inactive” each time. In assay [12], the Potency result was “inactive”.

For the molecule `CCCCOC(=O)[C@@H](C)Oc1ccc(Oc2ccc(C#N)cc2F)cc1`, the call in assay [15], in assay [1], in [2] and in assay [3] was inactive. Also, the Potency entry in assay [4], in [5], in [6], in assay [7], in [8] and in assay [9] was “inactive” in each case. Moreover, the Potency result in assay [12] is “inactive”.

Turning to `CCOC(=O)CP(=O)(OCC)OCC`, the outcome in [15], in [1], in assay [2], in [3] and in assay [16] was inactive. The Potency result in assay [4], in [5], in [6], in assay [7], in assay [8] and in [9] was “inactive” throughout. Besides, in assay [12], the Potency entry is “inactive”.
